Eight compounds from PubChem BioAssay (NCI) can be followed below.

The panel holds about 83,000 compounds, 20% with a hit somewhere; the sample as a whole holds those more often.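 The test compound was applied at a single concentration to cells in 96-well plates for 48 hours, and percent growth was recorded.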 Values without a mark were called inactive. The source made the active and inactive calls. The calls were made as follows: active = growth percent below 10; inactive = the rest.

What all share (assay): NCI-60 one-dose screen, 48 h (100 = growth as untreated, 0 = no growth, -100 = all killed)
Holding throughout (conditions): 10 µM unless noted

For assay [1], the system named is NCI-H23 lung.
Assay [2] deals with NCI-H226 lung.
Assay [3] has as its system NCI-H322M lung.
Assay [4] has as its system HOP-62 NSCLC.
The test system of assay [5] is NCI-H460 lung.
Assay [6] has as its system HOP-92 NSCLC.
Assay [7] relates to NCI-H522 lung.
Assay [8] has as its system A549/ATCC NSCLC.
Assay [9] concerns 786-0 renal.
Assay [10] concerns COLO 205 colon.
For assay [11], the system named is DU-145 prostate.
The subject of assay [12] is K-562 leukemia.
The test system of assay [13] is MALME-3M melanoma.
The test system of assay [14] is MDA-MB-231 breast.
Assay [15] relates to RXF 393 renal.
The test system of assay [16] is SF-268 CNS.
The test system of assay [17] is SF-295 CNS.
Assay [18] relates to SF-539 CNS.
In assay [19] the test system is UACC-257 melanoma.
The test system of assay [20] is M14 melanoma.

On to `Cc1c(Br)cccc1NC(=O)c1sc2nc3c(cc2c1N)CN(Cc1ccccc1)CC3`, for which the growth in [1] is 40.7%; in assay [2], 23.7%; in assay [3], 41.2%; in assay [4], -2.37% (active); in assay [5], 6.71% (active); in [6], 30.2%. Besides, the growth is -0.487% (active) in [7]; 21.4% in assay [8]; 35.1% in assay [9]; -4.67% (active) in [10]; 17.8% in [11]; 7.49% (active) in assay [12]. Besides, the growth in assay [13] was 32.8%; in assay [14], 22.7%; in [15], 6.25% (active); in assay [16], 31.7%; in assay [17], 18.8%; in assay [18], -4.32% (active). The growth is 67.7% in assay [19] and 0.627% (active) in assay [20].
As for `COc1ccc(-n2cc(COc3ccc4c5ccnc(C)c5n(CC(C)C)c4c3)nn2)cc1`, the growth in assay [1] was 61.9%; in assay [2], 52.3%; in [3] it was 88.7%; in assay [4], 56.6%; in [5] it was 69.5%; in assay [6] it was 44.9%. The growth is 37.3% in [7]; 67.1% in assay [8]; 73.9% in assay [9]; 68.6% in [10]; 88.3% in assay [11]; 27.3% in [12]. Besides, the growth in [13] is 71.2%; in [14], 73.1%; in assay [15], 57.5%; in assay [16] it was 79%; in [17], 60.6%; in assay [18] it was 82.6%. Further, the growth in assay [19] was 52.7%; in assay [20] it was 71.5%.
For `Nc1c(C(=O)Nc2ccccn2)sc2nc3c(cc12)CCCCC3`, the growth in assay [1] is 29.9%; in [2], 77%; in assay [3], 52.6%; in [4], 40.2%; in assay [5], 6.46% (active); in assay [6], 67.5%. Also, the growth is 2.61% (active) in assay [7]; 20.9% in [8]; 27.6% in assay [9]; 6.18% (active) in [10]; 12.2% in assay [11]; 7.25% (active) in [12]. In addition, the growth in assay [13] is 73.1%; in assay [14], 46.6%; in assay [15] it was 13.1%; in [16], 53.4%; in assay [17], 15.4%; in assay [18] it was 4.89% (active). The figures for the growth in assay [19] and in assay [20] were 72.5% and 10.8%, respectively.
Turning to `Cc1cnc(SCc2ccc(Cl)cc2)[nH]c1=S`, the growth is 94.8% in assay [1]; 111% in assay [2]; 89.5% in assay [3]; 94.2% in assay [4]; 113% in assay [5]; 105% in [6]. Moreover, the growth in [7] was 78.7%; in assay [8], 94.4%; in assay [9], 92.8%; in assay [10] it was 121%; in [11], 100%; in [12] it was 92.9%. For the same compound, the growth was 95.8% in assay [13]; 101% in [14]; 132% in [15]; 95.3% in assay [16]; 95.5% in [17]; 101% in assay [18]. Moreover, the growth in assay [19] and in [20] was 102% each time.
For `C/C(=C\c1cnc(C)s1)[C@@H]1C[C@@H]2O[C@@H]2CCC[C@H](C)[C@H](O)[C@@H](C)C(=O)C(C)(C)[C@@H](O)CC(=O)O1`, the growth in assay [1] was 31.7%; in assay [2], 85.3%; in [3], 25.7%; in assay [4], 26.5%; in assay [5], 14.9%; in assay [6], 52.6%. The growth was -2.17% (active) in assay [7]; 42.3% in assay [8]; 43.6% in assay [9]; -8.64% (active) in [10]; 2.1% (active) in [11]; 11.8% in assay [12]. Moreover, the growth in assay [13] is 54.6%; in assay [14] it was 41.3%; in [15] it was 18.1%; in [16], 51.7%; in assay [17] it was 7.05% (active); in assay [18], 7.63% (active). Further, the growth was 76.1% in assay [19] and 22.1% in [20].
With `COc1cc(NC(=O)c2cc(O)c(C/C=C(\C)CCC=C(C)C)c(O)c2)cc2c1O[C@]1(C)CC[C@@H](O)C(C)(C)[C@H]1C2`, the growth in assay [1] was 25.1%; in assay [2], 38%; in assay [3] it was 41.5%; in [4] it was 12.1%; in assay [5] it was 11.4%; in assay [6], -9.24% (active). The growth in assay [7] is 12.8%; in assay [8], 14.5%; in assay [9] it was -19% (active); in [10], -22.3% (active); in assay [11], 20.3%; in [12] it was 0.252% (active). The growth in [13] was -18.5% (active); in assay [14], -33.7% (active); in [15], -38.7% (active); in assay [16], 15.7%; in assay [17], -8.51% (active); in assay [18], -51.2% (active). The growth in [19] is 34.4%; in assay [20], -15.4% (active).
In the case of `O=c1cc(/C=N\Nc2nc(-c3ccc(Cl)cc3Cl)cs2)c2cc(Cl)ccc2o1`, the growth in assay [1] is 85.3%; in [2], 87.9%; in assay [3] it was 95.3%; in [4], 80.3%; in [5], 96.1%; in assay [6], 82.2%. Besides, the growth in [7] was 88.6%; in assay [8] it was 88.3%; in assay [9] it was 96.9%; in assay [10], 107%; in [11] it was 102%; in assay [12], 84.1%. The growth was 116% in [13]; 82.8% in assay [14]; 114% in [15]; 101% in assay [16]; 95.2% in assay [17]; 94.3% in assay [18]. Further, the growth in assay [19] was 99.2%; in assay [20] it was 91.4%.
As for `COc1ccc2oc(=O)cc(-c3c(C#N)c(N)n4nc(N)c(C#N)c4c3C#N)c2c1`, the growth in [1] is 102%; in [2], 95.4%; in assay [3] it was 96.8%; in assay [4], 90.9%; in assay [5], 101%; in [6], 97.3%. Besides, the growth in assay [7] is 80.1%; in assay [8], 95%; in assay [9], 103%; in assay [10] it was 108%; in [11], 106%; in assay [12] it was 86.4%. Besides, the growth in assay [13] was 77.4%; in assay [14] it was 104%; in assay [15], 100%; in assay [16] it was 89.9%; in assay [17], 103%; in assay [18] it was 98.2%. In addition, the growth is 107% in [19] and 111% in [20].
